Measured values as given in PubChem BioAssay AID602281 (The Scripps Research Institute Molecular Screening Center, 2012).
Screen size: about 360,000 compounds; about 2,900 (0.81%) were called active.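 Rule for the calls: active = inhibition above the mean inhibition across every tested compound plus 3 SD (cut at about 22% in these data); inactive = the rest.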 Only a selection was taken, and actives are over-represented in it overall.

target: Perilipin-5 (Homo sapiens) + 1-acylglycerol-3-phosphate O-acyltransferase ABHD5 (Homo sapiens) (UniProt Q00G26+Q8WTS1); assay: ABHD5-PLIN5 interaction inhibitors, primary screen, cell lysate, split luciferase complementation, luminescence (AID 602281);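 note: 0% = DMSO only wells and the 100% control is not disclosed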; settings: Split G. princeps luciferase complementation, 4 h, at 4 µM, hits give high values
Sequence (Q00G26 whole entry, looked up): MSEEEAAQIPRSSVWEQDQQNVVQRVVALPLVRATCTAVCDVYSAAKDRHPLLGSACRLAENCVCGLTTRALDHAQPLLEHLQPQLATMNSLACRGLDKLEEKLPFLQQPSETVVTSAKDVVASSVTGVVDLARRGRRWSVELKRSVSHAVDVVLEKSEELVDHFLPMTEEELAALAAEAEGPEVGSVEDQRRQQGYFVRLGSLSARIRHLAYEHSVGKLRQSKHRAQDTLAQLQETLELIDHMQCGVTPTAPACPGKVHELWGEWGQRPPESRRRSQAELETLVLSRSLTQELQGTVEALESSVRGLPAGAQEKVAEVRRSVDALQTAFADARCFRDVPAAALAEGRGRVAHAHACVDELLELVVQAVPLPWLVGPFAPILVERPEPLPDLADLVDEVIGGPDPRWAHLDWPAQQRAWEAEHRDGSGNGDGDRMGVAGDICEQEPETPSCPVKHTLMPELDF
Sequence (Q8WTS1 whole entry, looked up): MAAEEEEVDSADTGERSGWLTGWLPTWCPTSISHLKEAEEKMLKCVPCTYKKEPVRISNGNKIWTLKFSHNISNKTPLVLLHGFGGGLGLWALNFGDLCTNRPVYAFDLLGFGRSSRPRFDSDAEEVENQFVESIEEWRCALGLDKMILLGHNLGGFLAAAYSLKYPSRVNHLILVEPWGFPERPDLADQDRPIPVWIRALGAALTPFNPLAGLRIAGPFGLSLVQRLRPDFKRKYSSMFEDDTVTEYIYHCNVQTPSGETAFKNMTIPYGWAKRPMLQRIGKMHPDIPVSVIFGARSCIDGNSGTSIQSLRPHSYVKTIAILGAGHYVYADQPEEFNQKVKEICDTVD

inhibition, active:
O=C1C=C(c2ccc(Cl)cc2)C(=O)N1Nc1ccccc1 66.8%, O=C(Nc1ccccc1Cl)/C(Cl)=C(\Cl)S(=O)c1ccccc1 (stereo unspecified) 81.7%, Cc1ccc(-n2nc(-c3ccco3)cc2C(=O)NCc2cccnc2)cc1 36.3%

inhibition, inactive:
CCc1nnc(NC(=O)c2ccco2)s1 3.45%, Cn1c2ccccc2c2cc(/C=C(\NC(=O)c3ccccc3)C(=O)NCC(=O)O)ccc21 4.74%, COc1ccc(C(C(=O)NC(C)(C)C)N(C(=O)Cn2nnc3ccccc32)c2ccc(C(C)=O)cc2)cc1O (stereo unspecified) -5.36%, CCCCN(C(C)=O)c1ccc2c(c1)C1CC2CCN1Cc1ccccc1 (stereo unspecified) -6.18%, COC(=O)c1ccccc1Oc1c(F)c(F)nc(N2CCOCC2)c1F -7.97%, Cc1ccc(CN2C(=O)CCC2C(=O)NCCCN2CCCCC2C)cc1 (stereo unspecified) 1.42%, CC1CCCN(CC(=O)Nc2cc(Cl)ccc2Oc2ccccc2)C1 (stereo unspecified) -6.16%, Cc1ccc(S(=O)(=O)N[C@H](CO)C(C)C)cc1 2.76%, Nc1nc(NC(=O)/C=C/c2ccccc2)nn1-c1ccccc1 3.41%, COC(=O)Cc1ccc(OC(=O)C2CCN(S(=O)(=O)c3ccc(OC)c(OC)c3)CC2)cc1 4.12%, CCOC(=O)c1sc(N)c(C#N)c1COC(=O)C1=COCCO1 -2.21%, Cc1c(CCO)sc[n+]1CC(=O)OC12CC3CC(CC(C3)C1)C2 -1.3%, CCN1CCN(C(=O)Cn2nc(C)n3c(cc4c(OC)cccc43)c2=O)CC1 0.48%, CN(C)CCOc1cccc(Br)c1 -5.46%, CSCCC(C(=O)NC(C)(C)C)n1c(-c2ccccc2)nc2ccccc21 (stereo unspecified) -13.8%, Cn1c2c(c(=O)n(C)c1=O)C(c1cccc(F)c1)C(C#N)=C(N)O2 (stereo unspecified) 12.7%, CN=C(c1ccccc1)c1c(C)cccc1C 4.42%, CC(OC(=O)CCCOc1ccccc1)C(=O)Nc1ccc(Cl)cn1 (stereo unspecified) -0.81%, CC(C)c1nnc(NC(=O)C2CC(=O)N(CCc3ccc(F)cc3)C2)s1 (stereo unspecified) -0.4%, CCOC(=O)/C(=C\c1ccc([N+](=O)[O-])cc1)C(=O)c1cc(C(C)=O)c(Nc2ccccc2)s1 -2.52%, O=C(c1cc(COc2ccc(F)cc2F)on1)N1CCOCC1 -0.17%, Cc1cccc(C)c1NC(=O)N1CC(C)OC(C)C1 (stereo unspecified) 5.67%, C=CCNCCCCOc1ccccc1 -2.87%
